Measurements as given in PubChem BioAssay (Tox21).
“And” between values parts separate entries of the source, which are not always exact repeats. Identical values can stand only once. Records with an inconclusive call do not appear. The source holds several records for some structures; these can differ, active in one and inactive in another. The source made the active and inactive calls. Unless noted, the call rests on the fitted dose curve; in most records, active means well fitted curve in the direction sought with a large enough effect in the repeat runs; inconclusive means weak or mixed curves; inactive means no such curve, though single readings can be large; an effect the other way counts as inactive or inconclusive.

Legend:
[1] = target: Thyrotropin-releasing hormone receptor (Homo sapiens) (UniProt P34981); test: qHTS assay to identify small molecule agonists of the thyrotropin-releasing hormone receptor (TRHR) signaling pathway (AID 1346891; calls by dose curve; further: series mostly up to about 58 µM)
How it was run: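 Screening of agonists relied on calcium signalling in HEK293 cells expressing human TRHR: dye loading 2 h at 37 °C preceded compound addition and a 3-min fluorescence time course.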

[2] = Human pregnane X receptor (PXR) small molecule agonists, qHTS cell viability counter screen (AID 1346977); further: nearly all actives have a fitted effect of over 50% in size; further: potency means the concentration at half of the fitted maximal effect
How it was run: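 Tox21 qHTS format; PXR-Luc HepG2, 2,000/well, charcoal-stripped FBS 5%. Cpd exposure 24hr. Read: CellTiter-Fluor fluorescence, multiplexed with luciferase.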

[3] = Caspase-3/7 induction in HepG2 cells by small molecules, qHTS assay (AID 1346978); further: nearly all actives have a fitted effect of over 15% in size
How it was run: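 Caspase-3/7 induction was measured by Caspase-Glo 3/7 luminescence (30 min, room temperature) after a 17 hr compound exposure of wild-type HepG2 cells seeded at 2,000 per well and pre-incubated 5 hr.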

[4] = Caspase-3/7 induction in CHO-K1 cells by small molecules, qHTS cell viability counter screen (AID 1346979); further: nearly all actives have a fitted effect of over 35% in size; further: potency means the concentration at half of the fitted maximal effect
How it was run: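 CellTiter-Fluor viability check, qHTS format: wild-type CHO-K1, 16hr compound treatment, 1hr reagent incubation, fluorescence read.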

[5] = Caspase-3/7 induction in CHO-K1 cells by small molecules, qHTS assay (AID 1346980); further: nearly all actives have a fitted effect of over 15% in size
How it was run: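 Luminescent Caspase-Glo 3/7 read (30min, room temperature) quantified apoptosis induction. Cells were wild-type CHO-K1, treated with compound for 17hr at 37 C and 5% CO2.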

[6] = Caspase-3/7 induction in HepG2 cells by small molecules, qHTS cell viability counter screen (AID 1346981); further: nearly all actives have a fitted effect of over 30% in size; further: potency means the concentration at half of the fitted maximal effect; on activity change, negative = cytotoxicity: series mostly up to about 92 µM
How it was run: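 Viability determined by CellTiter-Fluor fluorescence in HepG2 wells also used for the luminescent Caspase-Glo 3/7 read. Compounds were present for 16 hr at 37 C, 5% CO2 before reagent addition.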

[7] = target: Nuclear receptor subfamily 1 group I member 2 (Homo sapiens) (UniProt O75469); test: Human pregnane X receptor (PXR) small molecule agonists, qHTS assay (AID 1346982); further: nearly all actives have a fitted effect of over 35% in size; further: potency means the concentration at half of the fitted maximal effect
How it was run: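 Compound-induced hPXR transactivation of a CYP3A4 luciferase reporter was scored in HepG2 PXR-Luc cells over 24 hr at 37 C, 5% CO2, by luminescence.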
On the % scale 0 is the no-effect control and ±100 the full control effect.

Sequence of Nuclear receptor subfamily 1 group I member 2 (Homo sapiens) (O75469 whole entry, looked up): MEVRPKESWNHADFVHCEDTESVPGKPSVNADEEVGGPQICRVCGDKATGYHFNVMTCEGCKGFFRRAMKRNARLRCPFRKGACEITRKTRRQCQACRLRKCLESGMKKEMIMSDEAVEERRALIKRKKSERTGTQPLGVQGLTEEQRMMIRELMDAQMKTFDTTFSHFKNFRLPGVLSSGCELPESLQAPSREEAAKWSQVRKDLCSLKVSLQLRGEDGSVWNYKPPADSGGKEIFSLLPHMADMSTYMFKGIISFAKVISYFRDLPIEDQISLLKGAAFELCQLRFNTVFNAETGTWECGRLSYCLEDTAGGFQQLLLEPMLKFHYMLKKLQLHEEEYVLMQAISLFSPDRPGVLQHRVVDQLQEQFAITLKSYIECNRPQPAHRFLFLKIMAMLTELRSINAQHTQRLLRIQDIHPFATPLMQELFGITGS
Sequence of Thyrotropin-releasing hormone receptor (Homo sapiens) (P34981 whole entry, looked up): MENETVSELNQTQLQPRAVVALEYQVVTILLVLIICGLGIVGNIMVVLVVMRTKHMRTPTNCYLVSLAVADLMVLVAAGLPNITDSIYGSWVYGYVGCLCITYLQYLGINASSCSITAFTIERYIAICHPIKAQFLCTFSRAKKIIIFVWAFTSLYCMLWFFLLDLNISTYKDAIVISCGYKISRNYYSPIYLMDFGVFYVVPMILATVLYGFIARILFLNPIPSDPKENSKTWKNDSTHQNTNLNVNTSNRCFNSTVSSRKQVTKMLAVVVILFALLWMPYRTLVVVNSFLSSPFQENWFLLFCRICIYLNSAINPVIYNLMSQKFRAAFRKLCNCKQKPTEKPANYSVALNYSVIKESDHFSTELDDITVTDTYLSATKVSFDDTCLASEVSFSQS

Brc1ccc(Oc2ccccc2)cc1
inactive: Potency [1] | Potency [2] | Potency [3] | Potency [4] | Potency [5] | Potency [6] | Potency [7]

CC(Cl)Cl
inactive: Potency [1] | Potency [2] | Potency [3] | Potency [4] | Potency [5] | Potency [6] | Potency [7]

CCOP(O)OCC
inactive: Potency [1] | Potency [2] | Potency [3] | Potency [4] | Potency [5] | Potency [6] | Potency [7]

O=C(NC(=O)c1c(F)cccc1F)Nc1cc(Cl)c(Oc2ncc(C(F)(F)F)cc2Cl)c(Cl)c1
inactive: Potency [1] | Potency [2] | Potency [3] | Potency [5] | Potency [6]
active: Potency [4] 52.2 µM | Potency [7] 8.27 µM

CN(N=O)c1ccc([N+](=O)[O-])cc1
inactive: Potency [1] | Potency [2] | Potency [3] | Potency [4] | Potency [5] | Potency [6]

O=C(NCc1cccnc1)Nc1ccc([N+](=O)[O-])cc1
inactive: Potency [1] | Potency [2] | Potency [3] | Potency [4] | Potency [5] | Potency [6]

N#Cc1ccc(Cl)cc1
inactive: Potency [1] | Potency [2] | Potency [3] | Potency [4] | Potency [5] | Potency [6]

CCCCCC[N+](=O)[O-]
inactive: Potency [1] | Potency [2] | Potency [3] | Potency [4] | Potency [5] | Potency [6]

ClCCCCBr
inactive: Potency [1] | Potency [2] | Potency [3] | Potency [4] | Potency [5] | Potency [6]

NCCCNCCCN
inactive: Potency [1] | Potency [2] | Potency [3] | Potency [4] | Potency [5] | Potency [6]

C=CCOC(C)=O
inactive: Potency [1] | Potency [2] | Potency [3] | Potency [4] | Potency [5] | Potency [6] | Potency [7]

CC(=O)C(C)(C)C
inactive: Potency [1] | Potency [2] | Potency [3] | Potency [4] | Potency [5] | Potency [6] | Potency [7]

CCCCOC(=O)c1ccccc1C(=O)OCc1ccccc1
inactive and 21.7 µM (active): Potency [7]
inactive and 48.6 µM (active): Potency [2]
inactive: Potency [1] | Potency [3] | Potency [4] | Potency [5] | Potency [6]

CCC(Cl)CCl (stereo not given)
inactive: Potency [1] | Potency [2] | Potency [3] | Potency [4] | Potency [5] | Potency [6] | Potency [7]

CCOc1ccc(C(C)(C)COCc2cccc(Oc3ccccc3)c2)cc1
inactive: Potency [1] | Potency [2] | Potency [3] | Potency [4] | Potency [5] | Potency [6]

COP(=S)(OC)Oc1ccc([N+](=O)[O-])cc1Cl
active: Potency [2] 34.4 µM | Potency [4] 68.6 µM | Potency [6] 61.1 µM
inactive: Potency [1] | Potency [3] | Potency [5]

NCC(CC(=O)O)c1ccc(Cl)cc1 (stereo not given)
inactive: activation [1] -0.989% [at 0.218 µM] | activity change, negative = cytotoxicity [2] -0.756% [at 0.349 µM] | caspase activation [3] 1.78% [at 0.349 µM] | activity change, negative = cytotoxicity [4] 5.63% [at 0.349 µM] | caspase-3/7 activation [5] -0.192% [at 0.349 µM] | activity change, negative = cytotoxicity [6] 8.17% [at 0.349 µM]

CCCN(CCCl)c1c([N+](=O)[O-])cc(C(F)(F)F)cc1[N+](=O)[O-]
inactive: Potency [1] | Potency [2] | Potency [3] | Potency [4] | Potency [5] | Potency [6]

C[C@@H]1CC[C@H]2[C@@H](C)C(=O)O[C@@H]3O[C@@]4(C)CC[C@@H]1[C@]32OO4
active: Potency [4] 4.22 µM
inactive: Potency [1] | Potency [2] | Potency [3] | Potency [5] | Potency [6]

O=Cc1ccc2c(c1)OCO2
inactive: Potency [1] | Potency [2] | Potency [3] | Potency [4] | Potency [5] | Potency [6]

Nc1nc(N)nc(N)n1
inactive: Potency [1] | Potency [2] | Potency [3] | Potency [4] | Potency [5] | Potency [6]

CCCCCCCCOC(=O)c1ccc(C(=O)OCCCCCCCC)c(C(=O)OCCCCCCCC)c1
inactive: Potency [1] | Potency [2] | Potency [3] | Potency [4] | Potency [5] | Potency [6]

C=CC(=O)OCC(C)C
inactive: Potency [1] | Potency [2] | Potency [3] | Potency [4] | Potency [5]

CCCCNP(N)(N)=S
inactive: Potency [1] | Potency [2] | Potency [3] | Potency [4] | Potency [5] | Potency [6]

CC(C)(CCl)C(=O)Cl
inactive: Potency [1] | Potency [2] | Potency [3] | Potency [4] | Potency [5] | Potency [6]

C[N+](C)(C)CCCl
inactive: Potency [1] | Potency [2] | Potency [3] | Potency [4] | Potency [5] | Potency [6]

CC(C)(Cl)[N+](=O)[O-]
inactive: Potency [1] | Potency [2] | Potency [3] | Potency [4] | Potency [5] | Potency [6]

CC(Cl)C(C)Cl (stereo not given)
inactive: Potency [1] | Potency [2] | Potency [3] | Potency [4] | Potency [5] | Potency [6]

O=C(O)c1ccccc1C(=O)Nc1cccc2ccccc12
inactive: Potency [1] | Potency [2] | Potency [3] | Potency [4] | Potency [5] | Potency [6]

O=[N+]([O-])c1ccccc1CCl
inactive: Potency [1] | Potency [2] | Potency [3] | Potency [4] | Potency [5] | Potency [6]

OCCCBr
inactive: Potency [1] | Potency [2] | Potency [3] | Potency [4] | Potency [5]

Cn1cc[n+](C)c1 (tested in a mixture with another compound)
inactive: Potency [1] | Potency [2] | Potency [3] | Potency [4] | Potency [5] | Potency [6] | Potency [7]

CC(C)=CCOc1c2occc2cc2ccc(=O)oc12
inactive: Potency [1] | Potency [2] | Potency [3] | Potency [4] | Potency [5] | Potency [6]

C=CC[C@]1(O)CC[C@H]2[C@@H]3CCC4=CC(=O)CCC4=C3C=C[C@@]21C
inactive: Potency [1] | Potency [2] | Potency [3] | Potency [5] | Potency [6]
active: Potency [4] 7.5 µM

Cc1ccc(N)cc1C
inactive: Potency [1] | Potency [2] | Potency [3] | Potency [4] | Potency [5] | Potency [6]

[CH3][Sn]([CH3])([Cl])[Cl]
inactive: Potency [1] | Potency [2] | Potency [3] | Potency [5] | Potency [6] | Potency [7]
active: Potency [4] 31.1 µM and 54.5 µM

CCCCCCCCCCOC(=O)c1ccccc1C(=O)OCCCCCCCCCC
inactive: Potency [1] | Potency [2] | Potency [3] | Potency [4] | Potency [5] | Potency [6] | Potency [7]

CCOP(=S)(OCC)Oc1nc(Cl)c(Cl)cc1Cl
17.3 µM (active) and inactive: Potency [7]
inactive: Potency [1] | Potency [2] | Potency [3] | Potency [4] | Potency [5] | Potency [6]

O=Cc1ccc(Cl)cc1Cl
inactive: Potency [1] | Potency [2] | Potency [3] | Potency [4] | Potency [5] | Potency [6] | Potency [7]

COC(=O)C(Cl)C(=O)OC
inactive: Potency [1] | Potency [2] | Potency [3] | Potency [4] | Potency [5] | Potency [6] | Potency [7]

BrCCCCBr
inactive: Potency [1] | Potency [2] | Potency [3] | Potency [4] | Potency [5] | Potency [6] | Potency [7]

C=CCCl
inactive: Potency [1] | Potency [2] | Potency [3] | Potency [4] | Potency [5] | Potency [6] | Potency [7]

CCCC(=O)Cl
inactive: Potency [1] | Potency [2] | Potency [3] | Potency [4] | Potency [5] | Potency [6] | Potency [7]

O=C1C(Cl)C(CCl)CN1c1cccc(C(F)(F)F)c1 (stereo not given)
inactive: Potency [1] | Potency [2] | Potency [3] | Potency [4] | Potency [5] | Potency [6]
active: Potency [7] 24.3 µM

O=C=Nc1ccc(Cl)cc1
active: Potency [7] 1.54 µM
inactive: Potency [1] | Potency [2] | Potency [3] | Potency [4] | Potency [5] | Potency [6]

CCOP(=O)(OCC)SCCSCC
inactive: Potency [1] | Potency [2] | Potency [3] | Potency [4] | Potency [5] | Potency [6]
active: Potency [7] 58.3 µM

BrCC(Br)C1CCC(Br)C(Br)C1 (stereo not given)
active: Potency [7] 48.3 µM
inactive: Potency [1] | Potency [2] | Potency [3] | Potency [4] | Potency [5] | Potency [6]

CCCN(CC1CC1)c1c([N+](=O)[O-])cc(C(F)(F)F)cc1[N+](=O)[O-]
inactive: Potency [1] | Potency [2] | Potency [3] | Potency [4] | Potency [5] | Potency [6]
active: Potency [7] 19.3 µM

O=C(CCl)c1ccc(Cl)cc1Cl
inactive: Potency [1] | Potency [2] | Potency [3] | Potency [5] | Potency [6]
active: Potency [4] 68.2 µM and 26.6 µM | Potency [7] 60.8 µM and 29.8 µM

CCc1ccc(C(=O)NN(C(=O)c2cc(C)cc(C)c2)C(C)(C)C)cc1
active: Potency [4] 27.3 µM | Potency [6] 9.69 µM
inactive: Potency [1] | Potency [2] | Potency [3] | Potency [5] | Potency [7]

CCCCc1c(C)nc(NCC)nc1OS(=O)(=O)N(C)C
inactive: Potency [1] | Potency [3] | Potency [5]
active: Potency [2] 61.1 µM | Potency [4] 61.1 µM | Potency [6] 61.1 µM | Potency [7] 9.69 µM

CCOP(=S)(Oc1ccc([N+](=O)[O-])cc1)c1ccccc1 (stereo not given)
inactive: Potency [1] | Potency [2] | Potency [3] | Potency [4] | Potency [5] | Potency [6] | Potency [7]

c1ccc(C2CC2)c(OCC2=NCCN2)c1
inactive: Potency [1] | Potency [2] | Potency [3] | Potency [4] | Potency [5] | Potency [6] | Potency [7]

Cc1ccccc1CCl
inactive: Potency [1] | Potency [2] | Potency [3] | Potency [4] | Potency [5] | Potency [6] | Potency [7]

CCBr
inactive: Potency [1] | Potency [2] | Potency [3] | Potency [4] | Potency [5] | Potency [6] | Potency [7]

CCO[C@H]1O[C@@H]2OC3(C)CC[C@H]4[C@H](C)CC[C@@H]([C@H]1C)[C@@]24OO3
inactive: Potency [1] | Potency [2] | Potency [3] | Potency [5] | Potency [6] | Potency [7]
active: Potency [4] 0.266 µM

Sc1ccccc1Cl
inactive: Potency [1] | Potency [2] | Potency [3] | Potency [4] | Potency [5] | Potency [6] | Potency [7]

COc1cc(CC(C)N)cc2c1OCO2 (stereo not given)
inactive: Potency [1] | Potency [2] | Potency [3] | Potency [4] | Potency [5] | Potency [6] | Potency [7]

COC(C)(C)CCC[C@H](C)C/C=C/C(C)=C/C(=O)OC(C)C
active: Potency [7] 24.3 µM
inactive: Potency [1] | Potency [2] | Potency [3] | Potency [4] | Potency [5] | Potency [6]
